Data on 5 molecules can be found in PubChem BioAssay.

Activity calls are given as the source filed them.

Experiment [1] is described as follows: binders of probe aFSTL3 on microarray, primary screen, stem cell growth factor project, biochemical, small-molecule microarray, fluorescence 635/667 (AID 1064).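 Also: measures binding of the biotinylated anti-FSTL3 antibody to printed compounds.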 The settings on record: higher = more signal.
A short description of experiment [2]: binders from COS7 lysate, DM2A8 probe, primary screen, torsin A project, cell lysate, small-molecule microarray, fluorescence 635/667 (AID 1065). The settings on record: higher = more signal, COS7 lysate expressing mutant human TOR1A.
Experiment [3] is described as follows: binders of probe aFGF2 on microarray, primary screen, stem cell growth factor project, biochemical, small-molecule microarray, fluorescence 635/667 (AID 1067).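 Also: measures binding of biotinylated aFGF2 protein to printed compounds on slides; z-score merges feature fluorescence and signal-to-noise across triplicate slides.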 The settings on record: higher = more signal.
Experiment [4] in a line: binders of probe aFGF10 on microarray, primary screen, stem cell growth factor project, biochemical, small-molecule microarray, fluorescence 635/667 (AID 1071).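 Also: score merges 667 nm spot intensity and signal to noise from triplicate slides.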 The settings on record: higher = more signal.
The target in experiment [5] is Neurogenic locus notch homolog protein 2 (Homo sapiens) (UniProt Q04721). Put plainly: Notch2 binders on small-molecule microarrays, primary screen, biochemical, small-molecule microarray, 635 nm fluorescence, stem cell growth factors (AID 1073). To be noted: Notch2 binding, higher = more signal.
In experiment [6] the target is Pro-neuregulin-1, membrane-bound isoform (Homo sapiens) (UniProt Q02297). Put plainly: NRG1 binders on small-molecule microarrays, primary screen, psychiatric disease protein project, biochemical, small-molecule microarray, fluorescence 635/667 (AID 1075).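 Also: score combines 667 nm spot fluorescence with signal to noise.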 The settings on record: NRG1 binding, 635 nm fluorescence, higher = more signal.
Experiment [7] deals with Neuregulin-1 EGF-like domain. Put plainly: binders of neuregulin-1 EGF-like domain, primary screen, biochemical, small-molecule microarray, 635 nm fluorescence (AID 1081).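 Also: binding of the protein to compounds printed on small-molecule microarray slides.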 To be noted: small-molecule microarray binding, higher = more signal.
Experiment [8] in a line: FRG1 promoter luciferase signal modulators, primary screen, FRG1 inhibition for FSHD, cell-based, C2C12 myotubes, firefly/Renilla luciferase, luminescence (AID 1084). The settings on record: higher = more signal, called active from +8 up or from −8 down.
A short description of experiment [9]: binders of probe aFST on microarray, primary screen, stem cell growth factor project, biochemical, small-molecule microarray, fluorescence 635/667 (AID 1086).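 Also: score merges 667 nm fluorescence with signal-to-noise of each printed compound spot.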 To be noted: higher = more signal.
Experiment [10] in a line: binders of probe aHhip on microarray, primary screen, stem cell growth factor project, biochemical, small-molecule microarray, fluorescence 635/667 (AID 1087).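 Also: score merges spot fluorescence at 667nm with spot signal to noise ratio.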 To be noted: higher = more signal.
Experiment [11] has as its system PRMT1 (protein arginine N-methyltransferase 1). Put plainly: PRMT1 binders on small-molecule microarrays, primary screen, biochemical, small-molecule microarray, 635 nm fluorescence (AID 1088).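 Also: binding of Prmt1 protein to compounds spotted on small-molecule microarray slides.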 The settings on record: small-molecule microarray binding, higher = more signal.
A short description of experiment [12]: yeast growth modulation, basal conditions, primary screen, YJM789 clinical isolate, OD600, 24 h (AID 1089).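 Also: growth of clinical yeast isolate S. cerevisiae YJM 789 seeded 1000 cells per well; test concentration not given here.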 To be noted: S. cerevisiae YJM789 growth, higher = more signal, called active from +8 up or from −8 down.
A short description of experiment [13]: fission yeast growth modulation, primary screen, strain 972, OD600, 24 h, no modulator (AID 1090).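 Also: basal condition with compound alone and no growth modifier present; test concentration not given here.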 The settings on record: S. pombe 972 growth, higher = more signal, called active from +8 up or from −8 down.
A short description of experiment [14]: S. cerevisiae growth modulation with rapamycin, primary screen, strain BY4716, OD600, 96 h (AID 1091). Also: test concentration not given here. To be noted: higher = more signal, called active from +8 up or from −8 down.
The target in experiment [15] is Torsin-1A-interacting protein 2 (Homo sapiens) (UniProt Q8NFQ8). Put plainly: LULL1 binders on small-molecule microarray, primary screen, cell lysate, human LULL1 lysate, 635/667 nm fluorescence (AID 1092).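 Also: probe is lysate of COS7 cells overexpressing human LULL1; score merges per-feature 667 nm fluorescence with signal-to-noise.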 The settings on record: hLULL1 lysate binding, 635 nm fluorescence, higher = more signal.
A short description of experiment [16]: E. coli growth modulation, two-sided OD650, primary screen, E. coli filamentation project, strain DRC41, 24 h (AID 1093).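 Also: MC1000 strain lacking acrAB efflux and sulA so SOS filamentation is blocked; test concentration not given here.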 To be noted: OD650, 24 h, higher = more signal, called active from +8 up or from −8 down.
Experiment [17] in a line: small-molecule microarray binders of probe aLefty2, primary screen, biochemical, biotinylated probe, 635/667 nm fluorescence (AID 1094).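 Also: score merges spot fluorescence near 667 nm with spot signal-to-noise ratio.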 To be noted: higher = more signal.
Experiment [18] concerns Noggin (protein binding on small-molecule microarray). The experiment can be described thus: Noggin binders on small-molecule microarray, primary screen, biochemical, 635/667 nm fluorescence (AID 1095).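 Also: score merges 667 nm feature fluorescence with signal to noise over triplicate slides.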 The settings on record: 635 nm fluorescence, higher = more signal.
For experiment [19], the target named is Neurogenic locus notch homolog protein 3 (Homo sapiens) (UniProt Q9UM47). Put plainly: NOTCH3 binders on small-molecule microarray, primary screen, biochemical, 635/667 nm fluorescence (AID 1096). The settings on record: NOTCH3 binding, 635 nm fluorescence, higher = more signal.
The nature of experiment [20]: small-molecule microarray binders of probe aEGFR, primary screen, biochemical, biotinylated probe, 635/667 nm fluorescence (AID 1097).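 Also: probe is a biotinylated anti-EGFR antibody binding compounds printed on slides; score combines fluorescence near 667 nm and signal to noise of each spot.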 The settings on record: higher = more signal.

Sequence of Neurogenic locus notch homolog protein 2 (Homo sapiens) (Q04721 whole entry, looked up, canonical isoform): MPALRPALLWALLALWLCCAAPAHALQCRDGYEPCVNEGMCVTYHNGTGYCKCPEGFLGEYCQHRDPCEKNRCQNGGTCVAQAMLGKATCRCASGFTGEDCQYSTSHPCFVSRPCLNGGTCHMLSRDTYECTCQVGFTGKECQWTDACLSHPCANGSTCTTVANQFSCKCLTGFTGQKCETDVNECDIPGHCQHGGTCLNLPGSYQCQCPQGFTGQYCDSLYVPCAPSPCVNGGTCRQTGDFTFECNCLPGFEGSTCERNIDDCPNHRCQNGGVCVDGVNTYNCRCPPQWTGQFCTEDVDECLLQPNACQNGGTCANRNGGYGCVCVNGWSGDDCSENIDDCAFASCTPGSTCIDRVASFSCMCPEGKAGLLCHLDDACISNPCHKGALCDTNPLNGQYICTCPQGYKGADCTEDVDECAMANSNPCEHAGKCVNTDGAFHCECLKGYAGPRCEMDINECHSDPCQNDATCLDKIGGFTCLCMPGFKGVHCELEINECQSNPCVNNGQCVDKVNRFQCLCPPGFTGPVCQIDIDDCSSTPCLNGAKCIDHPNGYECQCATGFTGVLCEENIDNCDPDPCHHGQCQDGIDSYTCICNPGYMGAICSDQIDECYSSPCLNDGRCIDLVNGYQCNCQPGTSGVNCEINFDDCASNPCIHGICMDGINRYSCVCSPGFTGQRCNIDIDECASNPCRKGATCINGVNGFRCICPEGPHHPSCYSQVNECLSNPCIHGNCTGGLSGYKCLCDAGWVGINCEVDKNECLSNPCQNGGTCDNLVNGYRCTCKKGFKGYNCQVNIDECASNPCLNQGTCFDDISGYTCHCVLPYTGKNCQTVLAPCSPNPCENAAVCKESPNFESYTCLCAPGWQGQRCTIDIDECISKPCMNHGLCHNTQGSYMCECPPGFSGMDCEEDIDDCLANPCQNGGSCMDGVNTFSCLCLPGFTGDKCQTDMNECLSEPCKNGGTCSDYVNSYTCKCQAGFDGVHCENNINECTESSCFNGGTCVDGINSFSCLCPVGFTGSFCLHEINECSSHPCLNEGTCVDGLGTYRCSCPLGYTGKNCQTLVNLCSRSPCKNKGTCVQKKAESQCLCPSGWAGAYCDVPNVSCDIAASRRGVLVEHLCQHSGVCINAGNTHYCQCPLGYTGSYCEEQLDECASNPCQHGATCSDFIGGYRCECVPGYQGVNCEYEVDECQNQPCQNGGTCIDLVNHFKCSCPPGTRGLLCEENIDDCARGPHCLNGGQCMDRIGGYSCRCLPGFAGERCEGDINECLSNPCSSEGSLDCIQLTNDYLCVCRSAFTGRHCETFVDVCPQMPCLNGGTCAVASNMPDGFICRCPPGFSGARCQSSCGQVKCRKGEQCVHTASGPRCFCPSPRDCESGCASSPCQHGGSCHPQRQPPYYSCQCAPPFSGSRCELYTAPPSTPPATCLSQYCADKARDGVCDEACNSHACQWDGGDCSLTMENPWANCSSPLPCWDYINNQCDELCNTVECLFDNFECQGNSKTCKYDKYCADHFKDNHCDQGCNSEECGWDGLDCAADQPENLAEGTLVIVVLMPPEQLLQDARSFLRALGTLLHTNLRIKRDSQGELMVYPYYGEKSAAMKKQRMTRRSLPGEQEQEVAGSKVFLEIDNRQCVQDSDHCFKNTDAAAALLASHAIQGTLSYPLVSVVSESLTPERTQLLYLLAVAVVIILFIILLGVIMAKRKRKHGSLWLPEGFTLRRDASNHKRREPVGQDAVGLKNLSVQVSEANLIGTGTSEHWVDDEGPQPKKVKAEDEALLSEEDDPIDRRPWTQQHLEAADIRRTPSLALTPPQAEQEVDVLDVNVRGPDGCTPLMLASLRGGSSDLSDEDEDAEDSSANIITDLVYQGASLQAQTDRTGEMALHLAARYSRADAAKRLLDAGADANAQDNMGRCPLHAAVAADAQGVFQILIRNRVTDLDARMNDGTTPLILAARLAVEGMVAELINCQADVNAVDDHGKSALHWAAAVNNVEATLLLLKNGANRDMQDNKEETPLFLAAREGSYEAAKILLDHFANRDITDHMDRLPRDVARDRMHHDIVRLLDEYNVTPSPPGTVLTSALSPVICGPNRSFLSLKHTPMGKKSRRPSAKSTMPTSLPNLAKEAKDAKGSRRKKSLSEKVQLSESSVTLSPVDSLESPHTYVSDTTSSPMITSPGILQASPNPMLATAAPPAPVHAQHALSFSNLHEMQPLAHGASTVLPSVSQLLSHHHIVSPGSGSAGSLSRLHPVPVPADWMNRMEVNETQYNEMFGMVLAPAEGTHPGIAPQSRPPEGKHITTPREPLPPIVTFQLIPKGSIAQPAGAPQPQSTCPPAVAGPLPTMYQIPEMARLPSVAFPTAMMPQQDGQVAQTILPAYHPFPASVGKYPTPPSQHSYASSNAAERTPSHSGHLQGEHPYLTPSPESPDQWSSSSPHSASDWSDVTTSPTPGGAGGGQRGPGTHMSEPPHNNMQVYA
Sequence of Torsin-1A-interacting protein 2 (Homo sapiens) (Q8NFQ8 whole entry, looked up): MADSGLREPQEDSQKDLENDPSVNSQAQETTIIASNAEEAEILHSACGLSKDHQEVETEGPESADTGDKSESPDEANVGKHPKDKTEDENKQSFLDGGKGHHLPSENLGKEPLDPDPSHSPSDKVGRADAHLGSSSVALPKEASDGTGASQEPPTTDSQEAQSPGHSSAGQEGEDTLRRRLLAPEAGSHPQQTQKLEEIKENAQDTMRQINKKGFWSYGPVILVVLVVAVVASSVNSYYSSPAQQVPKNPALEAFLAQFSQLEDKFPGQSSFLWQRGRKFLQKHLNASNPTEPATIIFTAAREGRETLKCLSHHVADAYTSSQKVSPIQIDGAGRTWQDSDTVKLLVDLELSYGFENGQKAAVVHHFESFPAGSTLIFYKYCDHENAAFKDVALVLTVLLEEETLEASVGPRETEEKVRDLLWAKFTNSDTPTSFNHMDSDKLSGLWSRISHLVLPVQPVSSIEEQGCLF
Sequence of Pro-neuregulin-1, membrane-bound isoform (Homo sapiens) (Q02297 whole entry, looked up, the tested form may be a part, canonical isoform): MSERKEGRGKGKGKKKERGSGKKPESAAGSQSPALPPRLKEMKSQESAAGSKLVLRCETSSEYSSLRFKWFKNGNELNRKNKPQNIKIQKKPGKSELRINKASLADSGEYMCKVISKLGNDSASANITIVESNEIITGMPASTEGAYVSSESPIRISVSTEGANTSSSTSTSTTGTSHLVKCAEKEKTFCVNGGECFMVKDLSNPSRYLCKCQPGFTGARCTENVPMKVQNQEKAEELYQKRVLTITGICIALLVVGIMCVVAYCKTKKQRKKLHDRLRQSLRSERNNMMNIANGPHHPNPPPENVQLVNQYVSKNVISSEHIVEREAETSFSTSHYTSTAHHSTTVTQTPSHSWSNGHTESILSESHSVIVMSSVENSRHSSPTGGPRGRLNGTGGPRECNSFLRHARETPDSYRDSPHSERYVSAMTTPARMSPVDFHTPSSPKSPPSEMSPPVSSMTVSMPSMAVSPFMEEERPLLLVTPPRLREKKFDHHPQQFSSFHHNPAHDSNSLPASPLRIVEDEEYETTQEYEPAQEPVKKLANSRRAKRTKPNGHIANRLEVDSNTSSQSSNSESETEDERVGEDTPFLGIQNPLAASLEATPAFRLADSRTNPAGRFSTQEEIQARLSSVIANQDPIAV

As to `NC(=O)NCC#Cc1ccc2c(c1)[C@]1(C(=O)N2)[C@H](C(=O)N2CCN(c3ncccn3)CC2)[C@H]2C(=O)O[C@H](c3ccccc3)[C@H](c3ccccc3)N2[C@@H]1c1ccc(O)cc1`, the composite z-score in experiment [1] is -0.141; in experiment [2] it was 0.143; in experiment [3], -0.0328; in experiment [4], 0.861; in experiment [5], 1.17; in experiment [6] it was 0.575. For the same molecule, the composite z-score in [7] amounted to 0.664; in experiment [9], 1.1; in experiment [10] it was 0.141; in experiment [11], 1.33; in experiment [15] it was 0.828; in [17], 0.109. In addition, the composite z-score in experiment [18] was determined as 0.517; in experiment [19], 1.08; in [20] it was 0.0283. In addition, the z-score was 0.234 (inactive) in [8]; 0.541 (inactive) in [12]; -0.281 (inactive) in experiment [13]; 0.971 (inactive) in [14]; -0.653 (inactive) in [16].

For the molecule `CS(=O)(=O)CCOC(=O)C1=CC(c2ccc(CO)cc2)=CC(C2CC2)N(Cc2sc3ccccc3c2Cl)C=C1C(=O)OCCS(C)(=O)=O` (stereo not given), the composite z-score in [1] was -0.0385; in [2], 0.569; in experiment [3], -0.0746; in experiment [4], 0.165; in [5], 0.87; in experiment [6] it was 1.77. Moreover, the composite z-score is 0.962 in [7]; 0.223 in experiment [9]; 0.316 in experiment [10]; 1.46 in experiment [11]; 1.67 in experiment [15]; 0.106 in experiment [17]. Moreover, the composite z-score was 0.471 in [18], 0.946 in [19] and -0.0188 in [20]. In addition, the z-score is -1.06 (inactive) in [8]; -0.348 (inactive) in experiment [12]; -3.82 (inactive) in experiment [13]; -1.23 (inactive) in experiment [14]; -3.01 (inactive) in experiment [16].

For `COCC(=C=CC[C@H](O)c1ccc(CO)o1)CCO`, the composite z-score is -0.254 in experiment [1]; -0.0406 in [2]; 0.0154 in [3]; 0.553 in experiment [4]; -0.234 in experiment [5]; 1.19 in [6]. Further, the composite z-score in [7] was 1.23; in experiment [9], 0.51; in experiment [10], 0.382; in experiment [11] it was 1.09; in [15] it was 0.751; in experiment [17], -0.0501. In addition, the composite z-score is 1.04 in experiment [18], 1.12 in [19] and -0.0976 in [20]. Further, the z-score in experiment [8] is 0.461 (inactive); in [12], 0.6 (inactive); in experiment [13] it was 0.0793 (inactive); in [14] it was 0.244 (inactive); in experiment [16] it was -0.349 (inactive).

Consider `C=CCNC(=O)[C@H]1[C@@H]2C(=O)O[C@@H](c3ccccc3)[C@@H](c3ccccc3)N2[C@@H](c2ccccc2OCCO)[C@]12C(=O)N(C(=O)OCCOC)c1ccc(C#CC3(O)CCCCCC3)cc12`, for which the composite z-score in experiment [1] was -0.192; in experiment [2], 0.281; in experiment [3], 0.0376; in [4], 0.434; in experiment [5], 0.776; in experiment [6], 1.04. Moreover, the composite z-score in experiment [7] was 1.2; in [9] it was 0.339; in experiment [10], 0.0176; in experiment [11], 1.56; in [15], 3.1; in [17] it was -0.0499. The composite z-score in experiment [18] was 0.592; in [19], 0.759; in experiment [20], -0.0455. In addition, the z-score was -2.54 (inactive) in [8]; -0.22 (inactive) in [12]; -0.444 (inactive) in [13]; 4.93 (inactive) in experiment [14]; 1.31 (inactive) in experiment [16].

`O=C1O[C@@H](c2ccccc2)[C@@H](c2ccccc2)N2[C@@H](c3ccc(OCCO)cc3)[C@]3(C(=O)Nc4ccc(C#CC5=CCCCC5)cc43)[C@@H](C(=O)NC[C@H](O)c3ccccc3)[C@H]12`: the composite z-score in experiment [1] is -0.94; in [2], 0.297; in [3], -0.0384; in experiment [4], 0.6; in [5], 1.48; in experiment [6], 0.655. The composite z-score in experiment [7] is 1.13; in experiment [9] it was 0.126; in [10], -0.142; in [11] it was 1.36; in [15], 2.46; in experiment [17], -0.0696. Also, the figures for the composite z-score in experiment [18], in experiment [19] and in experiment [20] were 1.51, 1.02 and -0.246, respectively. The z-score in [8] is 2.03 (inactive); in experiment [12] it was 1.99 (inactive); in experiment [13] it was 2.17 (inactive); in [14] it was 4.09 (inactive); in experiment [16], -0.749 (inactive).
